Usually residual activity stands for the signal under treatment as a percentage of the control signal.

Our source for the residual activity values is ChEMBL document CHEMBL2218924, “A broad activity screen in support of a chemogenomic map for kinase signalling research and drug discovery” (Biochem J, 2013).

SMILES strings stand for the structures.

Experiment [1] addresses T1, Aurora kinase C (Homo sapiens) (UniProt Q9UQB9).
T1 sequence (whole entry): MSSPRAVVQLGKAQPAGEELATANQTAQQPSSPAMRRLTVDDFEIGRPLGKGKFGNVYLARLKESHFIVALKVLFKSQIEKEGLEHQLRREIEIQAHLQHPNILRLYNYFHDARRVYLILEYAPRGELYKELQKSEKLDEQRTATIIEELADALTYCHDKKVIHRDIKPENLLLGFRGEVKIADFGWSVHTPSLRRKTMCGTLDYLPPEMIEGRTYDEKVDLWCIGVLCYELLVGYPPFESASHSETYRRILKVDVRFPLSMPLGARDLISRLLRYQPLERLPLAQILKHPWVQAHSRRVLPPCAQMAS
Conditions: at 1 µM.

Experiment [2] addresses Protein-tyrosine kinase 6 (Homo sapiens) (UniProt Q13882). As to conditions: at 1 µM.
Experiment [3] has the same target. Conditions: at 10 µM.
Experiment [4] has as its target Tyrosine-protein kinase BTK (Homo sapiens) (UniProt Q06187). As to conditions: at 1 µM.
Experiment [5] shares this target. As to conditions: at 10 µM.
In experiment [6] the target is Tyrosine-protein kinase Blk (Homo sapiens) (UniProt P51451). Conditions: at 1 µM.
For experiment [7] the target is unchanged. Conditions: at 10 µM.
Experiment [8] addresses T2, Serine/threonine-protein kinase BRSK2 (Homo sapiens) (UniProt Q8IWQ3).
T2 sequence (whole entry): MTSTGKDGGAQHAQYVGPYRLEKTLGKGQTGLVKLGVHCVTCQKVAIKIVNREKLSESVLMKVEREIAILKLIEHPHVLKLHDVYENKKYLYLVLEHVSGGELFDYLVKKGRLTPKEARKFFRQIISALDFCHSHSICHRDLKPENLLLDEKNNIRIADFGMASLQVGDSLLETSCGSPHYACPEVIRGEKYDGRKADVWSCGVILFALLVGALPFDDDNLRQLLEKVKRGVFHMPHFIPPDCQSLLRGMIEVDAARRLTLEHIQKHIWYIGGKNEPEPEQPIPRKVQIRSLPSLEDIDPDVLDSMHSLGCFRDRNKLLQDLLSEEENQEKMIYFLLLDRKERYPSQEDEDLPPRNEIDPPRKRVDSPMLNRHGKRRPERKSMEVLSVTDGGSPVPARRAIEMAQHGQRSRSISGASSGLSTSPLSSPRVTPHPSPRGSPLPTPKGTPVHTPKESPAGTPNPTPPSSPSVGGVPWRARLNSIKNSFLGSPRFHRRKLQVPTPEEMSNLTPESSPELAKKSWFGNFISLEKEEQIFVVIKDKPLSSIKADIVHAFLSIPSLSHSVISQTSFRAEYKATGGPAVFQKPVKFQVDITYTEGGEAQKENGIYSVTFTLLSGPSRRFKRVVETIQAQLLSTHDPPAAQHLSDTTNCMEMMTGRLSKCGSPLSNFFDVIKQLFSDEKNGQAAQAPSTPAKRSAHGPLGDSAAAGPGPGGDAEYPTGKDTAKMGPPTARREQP
Conditions: at 1 µM.

In experiment [9] the target is T2, Serine/threonine-protein kinase BRSK2 (Homo sapiens). As to conditions: at 10 µM.
The target of experiment [10] is T1, Aurora kinase C (Homo sapiens). As to conditions: at 10 µM.
Experiment [11] has as its target Tyrosine-protein kinase receptor UFO (Homo sapiens) (UniProt P30530). As to conditions: at 1 µM.
For experiment [12] the target is unchanged. Conditions: at 10 µM.
For experiment [13], the target named is T3, Serine/threonine-protein kinase BRSK1 (Homo sapiens) (UniProt Q8TDC3).
T3 sequence (whole entry): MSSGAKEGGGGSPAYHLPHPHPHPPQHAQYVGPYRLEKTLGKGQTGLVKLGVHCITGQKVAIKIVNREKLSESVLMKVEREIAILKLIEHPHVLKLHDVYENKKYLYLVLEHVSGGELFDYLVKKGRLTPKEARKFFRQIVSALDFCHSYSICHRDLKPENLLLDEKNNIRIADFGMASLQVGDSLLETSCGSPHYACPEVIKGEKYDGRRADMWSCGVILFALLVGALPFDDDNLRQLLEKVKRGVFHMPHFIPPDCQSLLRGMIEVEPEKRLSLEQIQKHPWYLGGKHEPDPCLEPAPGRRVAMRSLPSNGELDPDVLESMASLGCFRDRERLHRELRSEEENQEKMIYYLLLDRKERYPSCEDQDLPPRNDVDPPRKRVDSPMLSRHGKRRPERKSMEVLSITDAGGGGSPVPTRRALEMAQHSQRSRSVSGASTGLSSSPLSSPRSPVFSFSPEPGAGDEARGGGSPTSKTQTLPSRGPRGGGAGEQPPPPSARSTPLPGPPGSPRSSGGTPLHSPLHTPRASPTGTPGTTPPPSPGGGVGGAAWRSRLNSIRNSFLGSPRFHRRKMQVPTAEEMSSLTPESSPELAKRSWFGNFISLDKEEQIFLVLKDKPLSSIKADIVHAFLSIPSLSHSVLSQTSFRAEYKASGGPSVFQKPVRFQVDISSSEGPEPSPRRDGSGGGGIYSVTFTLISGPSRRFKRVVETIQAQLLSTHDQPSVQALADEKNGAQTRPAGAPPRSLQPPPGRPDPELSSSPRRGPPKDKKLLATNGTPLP
As to conditions: at 1 µM.

The target of experiment [14] is T3, Serine/threonine-protein kinase BRSK1 (Homo sapiens). As to conditions: at 10 µM.
The target of experiment [15] is T4, Cyclin-dependent kinase 2/cyclin A (Homo sapiens) (UniProt P24941+P20248+P78396). As to conditions: at 1 µM.
Experiment [16] deals with T4, Cyclin-dependent kinase 2/cyclin A (Homo sapiens). Conditions: at 10 µM.
In experiment [17] the target is T5, Cyclin-dependent kinase 2/cyclin E (Homo sapiens) (UniProt P24864+P24941+O96020). Conditions: at 1 µM.
The target of experiment [18] is T5, Cyclin-dependent kinase 2/cyclin E (Homo sapiens). Conditions: at 10 µM.
Experiment [19] addresses T6, Cyclin-dependent kinase 1/cyclin B1 (Homo sapiens) (UniProt P06493+P14635). Conditions: at 1 µM.
The target of experiment [20] is T6, Cyclin-dependent kinase 1/cyclin B1 (Homo sapiens). As to conditions: at 10 µM.

T6 sequence (P06493 whole entry, looked up): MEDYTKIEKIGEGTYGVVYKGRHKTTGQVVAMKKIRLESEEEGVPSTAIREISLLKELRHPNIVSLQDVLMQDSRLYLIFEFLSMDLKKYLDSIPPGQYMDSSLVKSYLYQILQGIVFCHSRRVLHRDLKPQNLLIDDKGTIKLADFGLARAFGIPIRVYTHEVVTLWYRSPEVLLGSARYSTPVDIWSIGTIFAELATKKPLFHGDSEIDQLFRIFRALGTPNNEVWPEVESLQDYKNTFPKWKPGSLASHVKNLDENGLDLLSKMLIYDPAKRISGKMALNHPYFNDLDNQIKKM
T6 sequence (P14635 whole entry, looked up): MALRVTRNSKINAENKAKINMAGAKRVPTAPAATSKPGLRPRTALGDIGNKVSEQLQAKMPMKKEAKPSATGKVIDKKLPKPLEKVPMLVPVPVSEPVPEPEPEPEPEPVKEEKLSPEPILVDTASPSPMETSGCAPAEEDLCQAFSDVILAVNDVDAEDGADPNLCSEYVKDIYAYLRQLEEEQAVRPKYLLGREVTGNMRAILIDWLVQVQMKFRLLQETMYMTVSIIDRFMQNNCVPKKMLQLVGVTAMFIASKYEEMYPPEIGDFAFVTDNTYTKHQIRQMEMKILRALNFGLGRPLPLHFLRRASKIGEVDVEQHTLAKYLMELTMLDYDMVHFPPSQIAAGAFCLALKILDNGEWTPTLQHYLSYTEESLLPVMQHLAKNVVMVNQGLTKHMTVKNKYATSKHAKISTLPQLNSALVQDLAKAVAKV
Tyrosine-protein kinase BTK (Homo sapiens), sequence (Q06187 whole entry): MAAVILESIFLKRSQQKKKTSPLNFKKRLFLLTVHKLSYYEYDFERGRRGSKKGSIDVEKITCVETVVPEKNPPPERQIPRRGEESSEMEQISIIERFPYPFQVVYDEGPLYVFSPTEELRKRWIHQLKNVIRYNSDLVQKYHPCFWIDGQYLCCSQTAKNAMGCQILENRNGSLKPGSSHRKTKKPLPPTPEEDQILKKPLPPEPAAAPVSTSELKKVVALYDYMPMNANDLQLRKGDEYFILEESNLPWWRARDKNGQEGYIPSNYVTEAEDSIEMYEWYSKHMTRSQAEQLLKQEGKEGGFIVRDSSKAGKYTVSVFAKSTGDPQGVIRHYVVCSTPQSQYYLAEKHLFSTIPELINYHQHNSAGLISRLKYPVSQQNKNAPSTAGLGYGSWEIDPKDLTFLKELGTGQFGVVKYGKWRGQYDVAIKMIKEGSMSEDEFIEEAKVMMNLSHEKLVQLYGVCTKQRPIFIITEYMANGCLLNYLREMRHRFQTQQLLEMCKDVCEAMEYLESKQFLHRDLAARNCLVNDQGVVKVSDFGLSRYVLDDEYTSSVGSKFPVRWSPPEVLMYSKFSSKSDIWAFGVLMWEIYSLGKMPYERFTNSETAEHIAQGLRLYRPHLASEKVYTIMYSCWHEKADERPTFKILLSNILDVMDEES
Tyrosine-protein kinase receptor UFO (Homo sapiens), sequence (P30530 whole entry): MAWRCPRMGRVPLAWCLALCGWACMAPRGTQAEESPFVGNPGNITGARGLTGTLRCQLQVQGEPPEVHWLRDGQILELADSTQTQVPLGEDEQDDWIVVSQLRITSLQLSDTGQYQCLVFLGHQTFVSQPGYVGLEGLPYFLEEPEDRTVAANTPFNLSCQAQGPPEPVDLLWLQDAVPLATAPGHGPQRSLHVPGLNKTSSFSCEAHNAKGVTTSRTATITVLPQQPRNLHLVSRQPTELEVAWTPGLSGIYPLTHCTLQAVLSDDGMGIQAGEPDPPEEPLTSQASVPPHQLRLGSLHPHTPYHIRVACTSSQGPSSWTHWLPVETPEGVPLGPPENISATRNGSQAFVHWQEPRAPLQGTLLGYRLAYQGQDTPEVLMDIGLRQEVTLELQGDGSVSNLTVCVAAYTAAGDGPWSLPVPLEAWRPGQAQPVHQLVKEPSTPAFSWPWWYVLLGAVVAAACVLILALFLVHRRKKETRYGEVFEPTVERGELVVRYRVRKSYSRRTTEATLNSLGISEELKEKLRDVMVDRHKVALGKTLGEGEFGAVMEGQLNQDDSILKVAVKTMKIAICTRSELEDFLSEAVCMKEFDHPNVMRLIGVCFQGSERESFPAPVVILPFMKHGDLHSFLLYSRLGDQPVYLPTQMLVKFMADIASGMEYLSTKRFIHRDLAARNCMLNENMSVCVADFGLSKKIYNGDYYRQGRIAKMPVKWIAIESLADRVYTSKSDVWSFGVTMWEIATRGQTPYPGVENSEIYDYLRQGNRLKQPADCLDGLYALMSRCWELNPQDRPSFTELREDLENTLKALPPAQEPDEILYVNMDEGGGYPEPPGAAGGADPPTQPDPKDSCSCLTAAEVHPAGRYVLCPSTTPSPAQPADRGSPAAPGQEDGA
Protein-tyrosine kinase 6 (Homo sapiens), sequence (Q13882 whole entry, looked up): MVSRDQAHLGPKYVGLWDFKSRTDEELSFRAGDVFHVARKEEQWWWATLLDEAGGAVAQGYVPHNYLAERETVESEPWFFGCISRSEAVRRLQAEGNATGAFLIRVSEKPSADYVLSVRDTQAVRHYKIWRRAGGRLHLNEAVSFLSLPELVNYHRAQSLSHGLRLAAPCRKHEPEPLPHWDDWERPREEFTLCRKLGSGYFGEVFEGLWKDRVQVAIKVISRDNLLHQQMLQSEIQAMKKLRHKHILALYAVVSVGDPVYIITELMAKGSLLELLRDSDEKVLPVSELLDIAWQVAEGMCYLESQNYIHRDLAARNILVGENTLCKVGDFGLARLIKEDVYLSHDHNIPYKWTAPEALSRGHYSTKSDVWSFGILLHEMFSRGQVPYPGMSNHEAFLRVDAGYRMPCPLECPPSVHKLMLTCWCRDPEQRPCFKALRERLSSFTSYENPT
Tyrosine-protein kinase Blk (Homo sapiens), sequence (P51451 2-505 limits assumed): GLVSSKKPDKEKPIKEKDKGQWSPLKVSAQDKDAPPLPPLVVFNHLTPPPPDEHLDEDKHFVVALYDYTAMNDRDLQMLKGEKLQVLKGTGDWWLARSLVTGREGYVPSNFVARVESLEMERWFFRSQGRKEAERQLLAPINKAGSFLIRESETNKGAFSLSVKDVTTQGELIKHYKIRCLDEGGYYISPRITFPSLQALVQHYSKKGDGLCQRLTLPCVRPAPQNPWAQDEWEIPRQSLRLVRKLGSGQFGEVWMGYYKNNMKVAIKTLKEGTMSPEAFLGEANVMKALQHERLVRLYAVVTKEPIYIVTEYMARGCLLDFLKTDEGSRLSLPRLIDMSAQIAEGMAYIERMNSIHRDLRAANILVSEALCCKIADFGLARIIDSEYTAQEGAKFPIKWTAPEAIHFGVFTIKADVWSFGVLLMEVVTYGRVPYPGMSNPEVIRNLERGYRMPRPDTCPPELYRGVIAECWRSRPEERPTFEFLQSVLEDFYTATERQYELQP

`CCc1nc(-c2ccc(OC)cc2)[nH]c1-c1ccncc1`: the residual activity came to 103% in experiment [1]; 110% in [2]; 108% in [3]; 100% in experiment [4]; 105% in experiment [5]; 112% in [6]. Moreover, the residual activity came out at 79% in experiment [7], 111% in experiment [8] and 79% in [9].
In the case of `COc1cc(OC)c(/C=C2\C(=O)Nc3ccccc32)c(OC)c1`, the residual activity turned out to be 83% in experiment [1]; 87% in experiment [10]; 98% in experiment [11]; 71% in experiment [12]; 104% in experiment [2]; 96% in experiment [3]. The residual activity in experiment [4] was 93%; in experiment [5] it was 88%; in [6], 92%; in [7] it was 81%; in [13], 91%; in experiment [14], 84%. The residual activity was 91% in experiment [9]; 81% in experiment [15]; 76% in experiment [16]; 96% in [17]; 95% in experiment [18].
Turning to `O=C1NC(=O)c2c1c1c3ccccc3n3c1c1c2c2ccccc2n1C1CCC3O1`, the residual activity in experiment [11] was found to be 91%; in [12] it was 87%; in experiment [4] it was 22%; in experiment [5], 27%; in experiment [13], 98%; in experiment [14], 95%. Besides, the residual activity is 53% in experiment [8]; 52% in [9]; 78% in [19]; 48% in experiment [20]; 67% in experiment [15]; 60% in [16]. Besides, the residual activity in experiment [17] was found to be 66%; in experiment [18], 61%.
With `CCn1cnc2c(Nc3cccc(Cl)c3)nc(N[C@@H]3CCCC[C@@H]3N)nc21`, the residual activity is 22% in experiment [1]; 3% in experiment [10]; 78% in experiment [11]; 21% in experiment [12]; 94% in experiment [2]; 34% in experiment [3]. Further, the residual activity in [4] was found to be 71%; in experiment [5], 9%; in [6], 14%; in [7] it was 2%; in experiment [13] it was 91%; in experiment [14], 50%. Moreover, the residual activity in experiment [19] is 19%; in experiment [20], 4%; in experiment [15], 8%; in experiment [16] it was 0%; in experiment [17] it was 4%; in [18], -1%.
As for `COC(=O)[C@@]1(O)C[C@H]2O[C@]1(C)n1c3ccccc3c3c4c(c5c6ccccc6n2c5c31)C(=O)NC4`, the residual activity was 2% in [1]; 1% in experiment [10]; 4% in experiment [11]; -3% in [12]; 19% in experiment [2]; 1% in experiment [3]. Further, the residual activity in experiment [4] was -1%; in experiment [5] it was -1%; in experiment [6], 1%; in experiment [7], 0%; in [13], -1%; in experiment [14], 0%. For the same compound, the residual activity was 1% in [8]; 0% in experiment [9]; 5% in [19]; -1% in experiment [20]; 1% in [15]; 0% in experiment [16]. In addition, the residual activity in [17] is 6%; in [18], 0%.
In the case of `c1cc(-c2cnn3cc(-c4ccc(OCCN5CCCCC5)cc4)cnc23)ccn1`, the residual activity in experiment [1] was 35%; in experiment [10] it was 4%; in experiment [11] it was 76%; in [12] it was 24%; in experiment [2], 53%; in [3], 7%. The residual activity in [4] was determined as 69%; in experiment [5], 23%; in [6], 25%; in experiment [7], 4%; in [13], 86%; in experiment [14], 32%. Besides, the residual activity in [8] worked out at 103%; in [9], 38%; in experiment [20], 39%; in experiment [15], 100%; in experiment [16], 64%; in experiment [17], 81%. In addition, in [18], the residual activity was 45%.
For `COc1ccc2c(c1)/C(=C/c1cnc[nH]1)C(=O)N2`, the residual activity in experiment [1] is 34%; in experiment [10], 4%; in [3], 71%; in experiment [6], 81%; in experiment [7], 22%; in [13], 45%. The residual activity in experiment [14] is 8%; in [8] it was 48%; in experiment [9] it was 7%.
For the compound `COc1ccc2c(c[n+](C)c3c4cc5c(cc4ccc23)OCO5)c1OC`, the residual activity in [10] was 90%; in experiment [11] it was 93%; in [12] it was 44%; in [2], 110%; in [4], 93%; in experiment [7] it was 90%. In addition, the residual activity in experiment [13] turned out to be 47%; in experiment [14], 48%; in experiment [9], 67%; in experiment [15] it was 137%; in experiment [18], 93%.
Regarding `O=C1Nc2ccc3ncsc3c2/C1=C/c1c[nH]cn1`, the residual activity is 18% in [1]; -1% in experiment [10]; 26% in experiment [11]; 8% in experiment [12]; 66% in experiment [2]; 34% in experiment [3]. Also, the residual activity was 88% in experiment [4]; 47% in experiment [5]; 44% in experiment [6]; 5% in experiment [7]; 2% in [13]; 1% in experiment [14]. The residual activity in experiment [8] is 11%; in experiment [9], 1%; in experiment [19], 1%; in [20], -1%; in [15], 1%; in [16], 0%. Moreover, the residual activity came to 2% in experiment [17] and 1% in experiment [18].
